TDP1 cell CPT = qHTS for Inhibitors of human tyrosyl-DNA phosphodiesterase 1 (TDP1): qHTS in cells in presence of CPT; 420,000 compounds, 12% hits; chicken DT40 Tdp1-/-;hTDP1 cells + 20 nM CPT, ATP luminescence, 48 h; Potency, µM (titrated, usually from 46.2 µM), without a hit: top-dose activity change, negative = growth inhibition, most hits filed as inhibitors; note: potency is the fitted concentration of half-maximal effect; % is set by controls: 0 for no effect and ±100 for the full control effect; nearly all actives have a fitted effect of over 55% in size
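Chicken DT40 Tdp1-/- cells stably complemented with human TDP1 were seeded at 400 cells/well in medium containing 20 nM camptothecin, exposed to pin-transferred compounds, and grown at 37 °C for at least 48 hr. Viability was read as ATP luminescence.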
TDP1 cell noCPT = qHTS for Inhibitors of human tyrosyl-DNA phosphodiesterase 1 (TDP1): qHTS in cells in absence of CPT. AID 686978, 2013. DT40 Tdp1-/- hTDP1 cells, no CPT, ATP luminescence, 48 h. 420,000 compounds, 15% hits. Potency, µM (doses to about 46.2 µM), for the others: at the top dose activity change, negative = growth inhibition, hits mostly inhibitors; note: potency is the fitted concentration of half-maximal effect; % is set by controls: 0 for no effect and ±100 for the full control effect; nearly all actives have a fitted effect of over 55% in size
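Compound effects on proliferation are scored in DT40 Tdp1-/-;hTDP1 cells in the absence of CPT. ATP levels (CellTiter-Glo luminescence) are recorded after a ≥48 hr, 37 °C incubation.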
TGFb SMAD3 inh = qHTS for Inhibitors of TGF-b; HepG2 CAGA-GFP TGF-b/SMAD3 reporter, GFP fluorescence, 18 h; TGF-beta stimulated, 500 pg/mL final; Potency, µM (doses to about 46.1 µM), for the others: at the highest dose activity, negative = inhibition, most hits filed as inhibitors; 410,000 compounds, 1.2% hits; note: potency is the fitted concentration of half-maximal effect; % is set by controls: 0 for no effect and ±100 for the full control effect; nearly all actives have a fitted effect of over 65% in size
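Inhibition was scored as loss of TGF-beta-induced (500 pg/mL final, 18 hours, 37 degrees C) GFP in HEPG2 cells carrying a CAGA-GFP reporter, in DMEM with 1% FBS. Well GFP was summed per cell; Activity was normalised to unstimulated and stimulated DMSO wells, then concentration-response fitting.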
TDP1 block = qHTS Assay for Inhibitors of Tyrosyl-DNA Phosphodiesterase (TDP1) | recombinant TDP1, AlphaScreen DNA substrate cleavage | 350,000 compounds, 0.28% hits | Potency, µM (series often up to 130 µM), without a hit: top-dose activity change, negative = inhibition, hits mostly inhibitors | AID 485290, 2010 | Tyrosyl-DNA phosphodiesterase 1 (Homo sapiens), Q9NUW8; note: potency is the fitted concentration of half-maximal effect; % is set by controls: 0 for no effect and ±100 for the full control effect; nearly all actives have a fitted effect of over 40% in size
Target sequence (Q9NUW8 whole entry, looked up): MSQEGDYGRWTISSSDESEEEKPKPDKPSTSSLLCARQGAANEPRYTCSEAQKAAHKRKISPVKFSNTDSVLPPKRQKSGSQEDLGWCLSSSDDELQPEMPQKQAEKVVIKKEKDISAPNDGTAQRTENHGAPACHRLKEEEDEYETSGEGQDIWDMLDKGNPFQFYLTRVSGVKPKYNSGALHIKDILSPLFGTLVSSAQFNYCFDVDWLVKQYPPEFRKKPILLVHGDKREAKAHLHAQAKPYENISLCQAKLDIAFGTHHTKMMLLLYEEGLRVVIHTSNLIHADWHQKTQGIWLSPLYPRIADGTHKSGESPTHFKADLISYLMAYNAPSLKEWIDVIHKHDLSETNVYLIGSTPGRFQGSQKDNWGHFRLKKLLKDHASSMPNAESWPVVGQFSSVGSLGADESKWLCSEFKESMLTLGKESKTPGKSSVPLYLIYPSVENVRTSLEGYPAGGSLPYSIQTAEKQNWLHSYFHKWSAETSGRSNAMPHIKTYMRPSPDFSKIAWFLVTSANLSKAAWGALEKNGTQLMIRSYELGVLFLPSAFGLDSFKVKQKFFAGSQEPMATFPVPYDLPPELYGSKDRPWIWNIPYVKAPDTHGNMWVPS
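Compounds were preincubated with Tdp1 (1 nM final) for 15 min at room temperature before substrate (15 nM final) started a 5 min reaction; beads (10 ug/ml final) were then added for 10 min before AlphaScreen detection.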
HepG2 viability = qHTS for Inhibitors of TGF-b: Cytotox Counterscreen. HepG2 CAGA-GFP viability, ATP luminescence, 18 h. Potency, µM (doses to about 46.1 µM), inactives show top-dose activity change, negative = cytotoxicity, actives largely listed as cytotoxic. 410,000 compounds, 0.76% hits. AID 588856, 2011; note: potency is the fitted concentration of half-maximal effect
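CellTiter-Glo luminescence gave cytotoxicity after 18 hours at 37 degrees C. The cells were HepG2 CAGA-GFP in 1% FBS DMEM, stimulated with 500 pg/mL TGF-beta after compound addition. %Activity was normalised to no-cell wells (complete cell-killing) and DMSO (no toxicity), and curves were fitted and classified.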
IL-1B inflam inh = qHTS for Inhibitors of Inflammasome Signaling: IL-1-beta AlphaLISA Primary Screen | THP-1 LPS/ATP IL-1B secretion, AlphaLISA, 16 h; hits give low values | activity change, % at 57.5 µM | 360,000 compounds, 4.7% hits; in the data active = activity change below about -50%; inconclusive = mostly about -30% to -49%; note: % is set by controls: 0 for no effect and ±100 for the full control effect
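Secreted IL-1B measured by AlphaLISA bead assay after 16 h compound exposure of THP-1 cells; compounds (final up to 57.5 uM) added 1 h before LPS (250 ng/mL) and ATP (1.25 mM) stimulation; lower signal means less secretion.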
Numbers without * were called inactive; ? = inconclusive; . = no result shown; [ ] = dose if it differs, or a comment. Compounds with a hit are over-represented: about 19% of the library has one in this group of screens. Unless noted, calls come from the whole dose curve; as a rule, active = well fitted curve in the direction sought with a large enough effect; inconclusive = small, poorly fitted or top-dose-only effect, or another doubt; inactive = no such curve, though single readings can be large; an effect the other way counts as inactive or inconclusive.

SMILES	TDP1 cell CPT	TDP1 cell noCPT	TGFb SMAD3 inh	TDP1 block	HepG2 viability	IL-1B inflam inh
Cc1ccc(/C=C/C(=O)Nc2ccc(Oc3ccccc3)cc2)o1	?	?	?	0%	-23%	-83*
CCOC(=O)C[C@@H]1OC2CCCCC2N1S(=O)(=O)c1ccc(C)cc1 (some centres not stated)	26µM*	?	.	.	.	14
CCn1c(=O)c2sccc2n2c(CCCC(=O)N3CCN(c4cc(Cl)ccc4C)CC3)nnc12	12µM*	8.2µM*	?	0%	-11%	.
Cc1ccc(-c2c(C#N)c(N)n3c(nc4ccccc43)c2C#N)cc1	21µM*	16µM*	?	?	-23%	-24
CCOC(=O)c1ccc(N2C(=O)c3n[nH]c(-c4ccco4)c3C2c2cccc(OC)c2)cc1 (configuration not stated)	23µM*	18µM*	4.5µM*	9%	-73%	.
CC(C)(C)c1ccc(-c2nc3cc(NC(=O)c4cccc(Br)c4)ccc3o2)cc1	?	4.6µM*	20%	2%[12.3 µM]	19%	.
COc1cc(/C=C(\C#N)c2ccccn2)ccc1OCc1ccccc1	21%	?	25%	-3%	1%	-4
Cc1nn(S(=O)(=O)c2ccc(C(C)C)cc2)c(C)c1S(=O)(=O)N1CCCCCC1	-5%	2%	0%	-1%	3%	.
CC(=O)NCCc1nc2ccccc2n1CCOc1cccc(C)c1	?	?	-6%	3%	6%	4
CSc1cccc(NC(=O)C2CCCN(S(=O)(=O)c3ccc4c(c3)CCCN4C(C)=O)C2)c1 (configuration not stated)	18µM*	21µM*	?	1%	-51%	.
CC(C)(C)Nc1nc(Cl)nc(Nc2ccccc2)n1	?	?	0%	1%	-2%	-65*
COc1ccc(-c2cc(-c3ccc(OC)cc3)c(C#N)c(SC)n2)cc1	-27%	-28%	-7%	-10%	-20%	-2
CC(=O)c1ccc(-n2c(SCC(=O)c3c[nH]c4ccccc34)nc3ccccc3c2=O)cc1	21µM*	12µM*	-2%	-2%	-1%	?
Nc1c(C(=O)Nc2ccc(Cl)cc2)sc2nc(N3CCOCC3)c3c(c12)CCCC3	?	15µM*	-5%	2%	5%	0
COc1ccc(C2C=C(c3ccccc3)Nc3nnnn32)cc1 (configuration not stated)	-18%	?	-5%	2%	-38%	2
CN(Cc1cccnc1)C(=O)c1cc(S(=O)(=O)Nc2ccccc2F)ccc1Cl	?	-23%	2%	-1%	-4%	-5
COc1ccccc1NC(=O)COc1ccc(/C=N/NS(=O)(=O)c2ccc(C)cc2)cc1	-14%	?	2%	6%	-28%	17
CCn1ccc2cc(S(=O)(=O)N3CCCN(C(=O)NCC(=O)OC)CC3)ccc21	.	.	-9%	5%	-20%	.
COc1ccc(NC(=O)CN(C)C(=O)C23CC4CC(CC(C4)C2)C3)cc1	2%	?	4%	1%	-18%	-15
CCN(CC)c1ccc(C(=C2C=CC(=[N+](CC)CC)C=C2)c2ccc(N(CC)CC)cc2)cc1	0.92µM*	0.73µM*	2.2µM*	.	11µM*	?
Cc1cc(Nc2ccccc2)nc2cc(O)ccc12	-28%	-27%	?	-1%	-32%	29
CCOc1ccc(NC(=O)Nc2ccc(Cc3ccncc3)cc2)cc1	-28%	?	0%	.	-52%	-5
CC1(C)CC(=O)C(C=Nc2cccnc2/N=C/C2=C(O)CC(C)(C)CC2=O)=C(O)C1	4.6µM*	?	3%	10%	-2%	-10

From PubChem BioAssay
